Laboratory results published in PubChem BioAssay AID624351 (Southern Research Specialized Biocontainment Screening …, 2012).
The whole screen tested about 2,400 compounds, of which about 1,400 (58%) were called active.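 How the source made its calls: active means inhibition of 30% or more at any tested dose; inconclusive means primary hits over the limit that were never retested; inactive means the rest.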 So high a share suggests a set chosen from earlier hits. Some of the results follow.

Assay: coupled detection enzyme interference, dose response, artefact control for MgcRacGAP inhibitor project, biochemical, coupled enzyme counter-screen (AID 624351);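 further: signal is the ADP detection kit reading of free GDP without any GAP enzyme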;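 on inhibition: 0% = median positive control wells and 100% = median negative control wells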
Settings: ADP Hunter coupled enzyme counter-screen, fluorescence, no MgcRacGAP; series mostly up to 80 µM; inhibition: at the top concentration

Row | SMILES | IC50 | inhibition
1 | COc1cccc(NC2=C(C#N)C(=O)NC(c3cccc(OC)c3O)S2)c1 (centres undefined) |  | 4.84% (inactive)
2 | O=C(O)c1ccc2nc(-c3ccco3)c(-c3ccco3)nc2c1 |  | -6% (inactive)
3 | COc1cc2c(cc1NC(=O)C(Cl)Cl)-c1ccc(NC(=O)C(Cl)Cl)cc1C2 | 71.4 µM (active) | 
4 | CSc1ccc(CN2CCC(N3CC(C)OC(C)C3)CC2)cc1 (centres undefined) |  | 24.7% (inactive)
5 | COc1cc(/C=N/N=C(\N)c2nonc2N)ccc1O | 30.3 µM (active) | 
6 | COc1ccc(N2C(=O)/C(=C/N(C)C)NC2=S)cc1 | 77.5 µM (active) | 
7 | Cc1c(NC(=O)CN2CC(C)OC(C)C2)c(=O)n(-c2ccccc2)n1C (centres undefined) |  | 22.8% (inactive)
8 | Cc1cccc(NC2=C(C#N)C(=O)NC3(CCCC3)S2)c1 |  | 0.64% (inactive)
9 | COc1cc(C=C2C(=O)c3ccccc3C2=O)cc(OC)c1OC |  | -0.2% (inactive)
10 | O=c1cc(-c2ccc(O)c(O)c2)oc2cc(O)c([C@@H]3O[C@H](CO)[C@@H](O)[C@H](O)[C@H]3O)c(O)c12 | 59 µM (active) | 
11 | CC1=C(C)CS(=O)N(S(=O)(=O)c2ccc(Cl)cc2)C1 (centres undefined) |  | -1.25% (inactive)
12 | COC(=O)CC1SC(=O)NC1=Nc1ccc(O)cc1 (centres undefined) | 60.2 µM (active) | 
13 | COc1cc(/C=N/NC(=O)Cc2nnc(NC(=O)c3ccccc3)s2)ccc1O |  | 24.7% (inactive)
14 | CC1CC(C)CN(C2CCN(Cc3cccnc3)CC2)C1 (centres undefined) |  | 29.8% (inactive)
15 | Cc1ccc2c(c1)C(C)CC(C)(C)N2C(=O)CN1CCN(C)CC1 (centres undefined) |  | 25% (inactive)
16 | O=C(Nc1ccc(N2CCCCCC2)cc1)c1ccc[nH]1 | 38.8 µM (active) | 
17 | CC(C)NCC(=O)Nc1c2c(nc3ccccc13)CCC2 |  | 22.6% (inactive)
18 | CCOCCCNC(=S)N1CCN(Cc2ccc3c(c2)OCO3)CC1 |  | 21.8% (inactive)
19 | Cc1cccc(-n2nc3c(c2NC(=O)c2ccco2)CSC3)c1C |  | 0.97% (inactive)
20 | Oc1ccccc1C=NC1=NN(c2cccc(C(F)(F)F)c2)CC1 | 16.9 µM (active) | 
21 | O=C1NN(c2ccccc2)C(=O)C1=Cc1ccccc1O |  | 1.15% (inactive)
22 | O=[N+]([O-])c1ccc(Sc2cccc3cccnc23)c([N+](=O)[O-])c1 |  | 5.21% (inactive)
23 | CCN1CCCC1CNCC(=O)Nc1ccc(OC(F)(F)F)cc1 (centres undefined) |  | 16.9% (inactive)

Row | SMILES | IC50 | inhibition
24 | O=C1c2cccc(NCCCNCCO)c2C(=O)c2cccc(NCCCNCCO)c21 |  | 25.1% (inactive)
25 | CCN(CC)CC(C)(C)C(=O)/C=C/c1ccc(/C=C/C(=O)C(C)(C)CN(CC)CC)cc1 |  | 2.34% (inactive)
26 | O=C(CNCc1ccccn1)Nc1cc(C(F)(F)F)ccc1N1CCOCC1 |  | 15.5% (inactive)
27 | Cc1ccc(NCCCCO)cc1C | 43.3 µM (active) | 
28 | CCOC(=O)C1=C(C)NC(=O)CC1c1cc2c(cc1[N+](=O)[O-])OCO2 (centres undefined) | 64.2 µM (active) | 
29 | Cc1cccc(CN2CCN(Cc3ccco3)CC2)c1 |  | 5.3% (inactive)
30 | COc1cc(/C=C2\Oc3cc(O)ccc3C2=O)ccc1O | 33.9 µM (active) | 
31 | O=C(CN1CCCCCC1)NCC1CCCO1 (centres undefined) |  | 18.5% (inactive)
32 | CC(=O)N1CCN(c2ccc(NCc3ccc(Br)o3)cc2)CC1 | 12.4 µM (active) | 
33 | COc1cc2oc(-c3ccc(O)cc3)cc(=O)c2c(OC)c1O | 21.9 µM (active) | 
34 | CCN(CC)c1ccc(/C=N/N2CCOCC2)cc1 | 40.3 µM (active) | 
35 | CCOc1c(Cl)cc(CNc2ccc(N3CCCC3)cc2)cc1OC |  | -9.27% [at 5 µM] (inactive)
36 | CCOC(=O)C1=C(C)Nc2ccc(C)cc2S1 | 79 µM (active) | 
37 | CCOC(=O)c1ccc(S(=O)(=O)Nc2nc3cc(S(=O)(=O)NC4=NCCCCC4)ccc3s2)cc1 |  | 2.82% (inactive)
38 | O=C(/C=C/c1ccc([N+](=O)[O-])cc1)/C=C/c1ccco1 |  | -25.6% (inactive)
39 | CCOC(=O)C1=C(COC(=O)/C=C/c2ccc(O)c(OC)c2)NC(=O)NC1C (centres undefined) | 53.1 µM (active) | 
40 | S=c1[nH]nc(-c2cccnc2)n1/N=C/c1cccs1 | 42.7 µM (active) | 
41 | CN(CCCCCCN(C)Cc1ccccc1O)Cc1ccccc1O |  | 24.3% (inactive)
42 | Cc1cccc(N2C(S)=C(C#N)C(=O)NC2c2cccs2)c1 (centres undefined) |  | 6.48% (inactive)
43 | CCOc1cc(/C=C(\C#N)C(=O)NCC2CCCO2)ccc1O (centres undefined) | 49.7 µM (active) | 
44 | O=C1CSC(=S)N1Nc1ccccc1 | 68 µM (active) | 
45 | CCOc1cc(N2CCOCC2)c(OCC)cc1NC(=O)c1ccc(C)s1 | 65.1 µM (active) | 
46 | Oc1cccc2c(NC(=S)Nc3ccc(OC(F)F)cc3)cccc12 | 83.5 µM (active) | 

Row | SMILES | IC50 | inhibition
47 | Cc1nc2ccc(-c3nc4ccc(N)cc4[nH]3)cc2[nH]1 | 58.5 µM (active) | 
48 | O=[N+]([O-])c1cccc(SSc2cccc([N+](=O)[O-])c2)c1 |  | 5.1% (inactive)
49 | Nc1ccc2c(c1)C(=O)c1cc(N)c(Cl)cc1-2 | 49.2 µM (active) | 
50 | c1ccc(CCNCCCOc2cccc3ccccc23)cc1 |  | 17.6% (inactive)
51 | Cc1ccc(Cl)cc1-c1ccc(C=Nc2ccc(N3CCOCC3)cc2)o1 | 11.4 µM (active) | 
52 | CC(OC(=O)CCN=C1NS(=O)(=O)c2ccccc21)C(=O)Nc1ccc(N(C)C)cc1 (centres undefined) | 50.9 µM (active) | 
53 | CCc1ccc2nc3sc(C(=O)O)cc3cc2c1 |  | 22.5% (inactive)
54 | COc1cc(/C=C/C(=O)OCC(=O)Nc2cccc(F)c2)ccc1O | 41 µM (active) | 
55 | COc1cc(/C=C(\C#N)c2nc3ccccc3[nH]2)ccc1O | 14.8 µM (active) | 
56 | COc1cc(/C=C/C(=O)OCC(=O)Nc2c(C)n(C)n(-c3ccccc3)c2=O)ccc1O | 53.6 µM (active) | 
57 | O=[N+]([O-])c1cc(Br)c(O)c(C=Nc2ccc(N3CCOCC3)cc2)c1 | 13.4 µM (active) | 
58 | CCOC(=O)C1CCCN(C(=S)Nc2ccc(Nc3ccccc3)cc2)C1 (centres undefined) | 55.1 µM (active) | 
59 | CCC(=O)c1ccccc1OCCN1CCN(CC)CC1 |  | 23.5% (inactive)
60 | C/C(CC(=O)Nc1ccc(N(C)C)cc1)=N\NC(=O)c1ccc([N+](=O)[O-])cc1Cl | 61.6 µM (active) | 
61 | Cc1cc(Cl)c(OCCOCCN2CCN(C)CC2)c(Br)c1 |  | 24.2% (inactive)
62 | O=C1/C(=C\c2ccc(Cl)c(Cl)c2)CN(C(=O)CCN2CCOCC2)C/C1=C/c1ccc(Cl)c(Cl)c1 |  | 1.77% (inactive)
63 | COc1cc(CN(C)CCc2ccccn2)cc(OC)c1OC |  | 26.4% (inactive)
64 | Cc1ccc2nc(N(CCCN(C)C)C(=O)c3ccc4ncsc4c3)sc2c1 |  | 4.64% (inactive)
65 | COc1cccc(OC)c1C(=O)N1CCN(Cc2cccnc2)CC1 |  | 19.6% (inactive)
66 | CN1CCN(Cc2coc3c(Cl)cc(Cl)cc3c2=O)CC1 |  | 23% (inactive)
67 | O=C1C(=C(I)I)c2ccccc2-c2ccccc21 |  | 0.01% (inactive)
68 | CCn1c(=S)[nH]c2sc3c(c2c1=O)CCCC3 | 35 µM (active) | 
69 | CN(C)C(=S)N=c1ssc(=S)n1Cc1ccccc1 |  | 7.07% (inactive)

Row | SMILES | IC50 | inhibition
70 | Cc1ccc(-c2n[nH]c(=S)n2/N=C/c2ccc(C(=O)O)cc2)cc1 | 69.7 µM (active) | 
71 | COc1ccccc1CNC(=O)C[C@@H]1C[C@H]2c3cc(N(C)C)ccc3O[C@H]2[C@H](CO)O1 |  | 24.9% (inactive)
72 | O=C(C1CCN(Cc2cc(Cl)ccc2O)CC1)N1CCN(Cc2ccccc2)CC1 |  | 25.5% (inactive)
73 | COc1cccc(Nc2nc(-c3ccc(O)cc3)cs2)c1 | 63.7 µM (active) | 
74 | C/C=C/c1ccc(OCCCCN(C)Cc2ccccc2)c(OC)c1 |  | -10.9% (inactive)
75 | COc1ccc2nc(C)cc(SCC(=O)N/N=C/c3ccc(O)c(O)c3)c2c1 | 28 µM (active) | 
76 | CN1CCC(N(C)CC(=O)Nc2ccc3c(c2)OC(F)(F)O3)CC1 |  | 24.9% (inactive)
77 | COC(=O)c1[nH]c2ccccc2c1NC(=O)Oc1ccccc1 | 15.6 µM (active) | 
78 | COc1cc(Br)c(CNc2cc(C)ccc2C)cc1OC |  | 22.4% (inactive)
79 | COc1cc(CNC2CCCCC2OC)cc(OC)c1 (centres undefined) |  | 16.9% (inactive)
80 | COc1ccc2cc(CNCCOCCOCCNCc3ccc4cc(OC)ccc4c3)ccc2c1 |  | 8.48% (inactive)
81 | Cn1c(=O)c2ccccc2n2c(=S)[nH]nc12 | 13.2 µM (active) | 
82 | Oc1ccc(/C=N/N=C/c2ccc(O)cc2)cc1 | 84 µM (active) | 
83 | CCOc1cc(C=NNC(=O)CCCC(=O)NN=Cc2ccc(O)c(OCC)c2)ccc1O | 55.2 µM (active) | 
84 | COc1ccc(OCCOCCN2CCN(C)CC2)cc1 |  | 25.9% (inactive)
85 | CN(C)c1nc(Oc2ccc(/C=N/O)cc2)nc(N(C)C)n1 |  | 4.75% (inactive)
86 | COCCNC(=O)COc1ccc(Nc2ccccc2)cc1 | 62.8 µM (active) | 
87 | CC1=NN(c2ccc(C(=O)O)cc2)C(=O)/C1=C\c1ccc(OC(=O)c2cccs2)cc1 |  | 1.5% (inactive)
88 | COc1cc(/C=N/NC(=O)c2nc(C)cc(C)n2)ccc1O | 37.3 µM (active) | 
89 | COc1cc(/C=N\NC(=O)CNC(=O)C(c2ccccc2)c2ccccc2)ccc1O | 50.6 µM (active) | 
90 | CSc1ccc(/C=N/Nc2cccc(C(=O)O)c2)cc1 |  | 8.61% (inactive)
91 | COc1ccc(CN2CCC(N(CCc3ccccc3)Cc3ccccc3)CC2)c(OC)c1 |  | 18.9% (inactive)
92 | CCN1/C(=C\c2ccc3ccccc3[n+]2CC)Sc2cc(C)ccc21 |  | 11.5% (inactive)

Row | SMILES | IC50 | inhibition
93 | O=C1ON=C(c2ccccc2)/C1=C/c1ccco1 |  | -3.67% (inactive)
94 | Oc1ccc(/C=N/NC(=S)NCc2ccco2)cc1 | 44.4 µM (active) | 
95 | CCOCCCNC(=O)/C(C#N)=C/c1ccc([N+](=O)[O-])o1 |  | -11.2% (inactive)
96 | COc1cc(/C=N\NC(=O)c2ccc(Cn3nc([N+](=O)[O-])c(Cl)c3C)o2)ccc1O | 33.9 µM (active) | 
97 | O=C1C=CC(=O)N1c1ccccc1N1C(=O)C=CC1=O |  | 1.12% (inactive)
98 | CC(NCc1cccc(S(=O)(=O)N(C)C)c1)c1ccc(F)cc1 (centres undefined) |  | 17.1% (inactive)
99 | CN(C)c1ccc(NC(=O)COC(=O)c2ccc3c(c2)OCO3)cc1 | 67 µM (active) | 
100 | Cc1ccc(N2C(N)=C(C#N)C3(C(=O)N(C)c4ccccc43)C3=C2CC(C)(C)CC3=O)cc1Cl (centres undefined) |  | 1.04% (inactive)
101 | COCCNC(=O)Cn1cc(/C=N/NC(=O)c2ccc(Oc3ccc(O)cc3)cc2)c2ccccc21 | 44.8 µM (active) | 
102 | COc1cc(/C=N/NC(=O)c2ccc(N3CCCC3=O)cc2)ccc1O | 31.5 µM (active) | 
103 | Oc1ccc(/C=N/Nc2ncnc3nc[nH]c23)cc1 | 13.2 µM (active) | 
104 | COc1ccc(NCC(O)Cn2c(C)c(C)c3ccccc32)cc1 (centres undefined) | 66.8 µM (active) | 
105 | Cc1cc(-c2ccccc2)nc2c(Br)c(=O)[nH]n12 |  | 3.62% (inactive)
106 | Cc1ccn2c(NC3CCCC3)c(-c3ccncc3)nc2c1 | 49 µM (active) | 
107 | COc1ccc(Nc2ccc3ccccc3c2)cc1 | 66.9 µM (active) | 
108 | CCOC(=O)C1CCN(Cc2cccc(Oc3ccccc3)c2)CC1 |  | 11.4% (inactive)
109 | CCN(CC)S(=O)(=O)c1ccc(C)c(NC(=O)CN2CCN(Cc3ccccc3)CC2)c1 |  | 23.3% (inactive)
110 | CC(=O)N1CCN(c2ccc(NCc3cccc(C)c3)cc2)CC1 | 7.75 µM (active) | 
111 | CC1CCN(CC(=O)Nc2ccc(S(=O)(=O)NC3CC3)cc2)CC1 |  | 14.7% (inactive)
112 | O=C(c1ccccc1F)N1CCN(Cc2ccc3c(c2)OCO3)CC1 |  | 15.9% (inactive)
113 | Cn1cccc1CC(=O)N/N=C/C=C/c1ccco1 |  | -26.5% (inactive)
114 | COc1ccc(/C=N/n2c(-c3n[nH]c4c3CCC4)n[nH]c2=S)cc1OC | 61.5 µM (active) | 
